Results on eleven molecules are retold here after publication PMC12864922, “TDP-43 directly inhibits mRNA accumulation in neurites through modulation of mRNA stability”.

Over roughly 9,900 sequences, “r (bound/input frequency ratio)” has its median near 0.7; the highest 2% begin near 6.5. For the sample, the highest values were picked, then their nearest neighbours and some sequences at random.

Sequences and labels used below:
B1: ENSMUSG00000031028.158|Tub (ssRNA)
RNA: GGGAGUUCUACAGUCCGACGAUCGCUUCGAUAUCCGCAUGCUAUGCCAGCAUGCCAUGAUCAGUGAGGGCUGUGUGCCAUGCUUAGGGGGAUGGCGCAGGGUGAGGGGAGCAGAGGAUAUUUUAGGGCCACAAGAGCUCAGAGGUAGCGGACCUCUGUGUGGUUCACCAACAGCAAUGCUGAUCCCUGAGUAUAGGGCACAUGUCUCUUGGUUACCUCACUGGUUAAUGGCAGAGUUGAGAACCUCAAAUUCUUUUGUUCCUACUGUUGCCCAGAAACUAGACUCUCUGACCUGCUAGGGUCUCUCUUGCGGUCGCACUAGUGUGGAAUUCUCGGGUGUCAAGG
B2: ENSMUSG00000031028.505|Tub (ssRNA)
RNA: GGGAGUUCUACAGUCCGACGAUCGCUUCGAUAUCCGCAUGCUACUGGGAAGACAGGAGUCGGAAGCCAAGGUGUGUGGCAACAGUCUGGAAGAGAGCUUUUGGUAAUCAUACCGUCUUCAGUGACAAGGCAACAAUGCUGUAAAGUGGGUUUGUUUGGUUUUGUUUUUUCUUUCUCUUUUAUGGAAAUGGCAGGUCUAUUUGCCUCAAACGUUAUGUAGAAGUAGUUCUAAGUUUAACAAGCAAUAGAGAUGACUGCUUAGCUAGGAUCUGCAGGGAGCUCUGCUCUGCAAGCACAACACCUGCUCUUGCGGUCGCACUAGUGUGGAAUUCUCGGGUGUCAAGG
B3: ENSMUSG00000090935.538|Synj2bp|26:32 (ssRNA)
RNA: GGGAGUUCUACAGUCCGACGAUCGCUUCGAUAUCCGCAUGCUAAAUGGCAAGGAGGAUAAAACACUGUACACACAUGUAUUGUUGAUCUAAAUAAAAAAUAUCAUUGGUAGAAGUUUUACUUUGGUUGAUAAGGAUUCUGAUAACAUUUGGGUCUCCUUAGGAAAGAAACACUUAACUAAAACAUUUAAGUUUUAGGCAAAUACUGUAAUAUUUCACUCUUAGUUAUAUGAAAACUAAAUGAGAUGUUGAGAAUCUAUAUAGAUUAUUCAAAUUUUAUGUUUCUUAUAGACUGACUCAAAUAUCUCUUGCGGUCGCACUAGUGUGGAAUUCUCGGGUGUCAAGG
B4: ENSMUSG00000061578.246|Ksr2 (ssRNA)
RNA: GGGAGUUCUACAGUCCGACGAUCGCUUCGAUAUCCGCAUGCUACAGAACCUUCUCACCCCUUUGCAAAGCUCUUGCCGUCUGCACCCGGGACCCCGGGACCCACACAAGUUGUCCCCAUGUGAACAUCCUGCCUCUCCUGGUGACAUCUGUCUCUGGCUCAGCUUCUCUGCCUCUUACAGACAGUUUCCCUGUACAUUUGCUUAUGGCCCUGGGCUCCAGAGUCGCUGAAGACCACUCUCCACAGCAGCUGUAACCCCAUCUAACAAGCCCUGUUCUGGAUAUAUCUCUGUGGCCAGGGCUGGCUCUUGCGGUCGCACUAGUGUGGAAUUCUCGGGUGUCAAGG
B5: ENSMUSG00000061578.893|Ksr2 (ssRNA)
RNA: GGGAGUUCUACAGUCCGACGAUCGCUUCGAUAUCCGCAUGCUAGGCCAUCAGGGCCCCAUUCUGAGGUCCUGGGACACUACCCAAACCCUAGCACUCUCCCAGUGACUCUCCUAUGAGUACAUAUGCCAUCCUGCUUCCUUUGUGGCAAAACCCUGGGUCACCCAGAGACAGAUUUCCCAGAAUCCCUGGGCCACUUCUCAAUUCUACCCAUGACAGACAUGUCCCAUCCAUGAGCCCAGAUAGUCAAAGACUUCAGCACAAGGGUGUUUAGAGUAGGCAGUGUGGAAGUAUCAAUAAGGUUACUCUUGCGGUCGCACUAGUGUGGAAUUCUCGGGUGUCAAGG
B6: ENSMUSG00000061578.293|Ksr2 (ssRNA)
RNA: GGGAGUUCUACAGUCCGACGAUCGCUUCGAUAUCCGCAUGCUAUAAGCAUCUUAGAGUUUCUCUUUUCUCUUUAAUUGCAUCAGGACCCCUUUGGUCCAUGUACCCCGGUCUCUGUCACAUGCCUUUGUAUCUUGGAGGAAGUAAGAGAGGAGAGAGCCAGGGAGGGCUGAAGCUCUGGGACCCUGAAGUGUCCCCCGGGAACUGGGACUCACUCAUCUUCUCCUGUUUGUAGCUCAAUGACCCAGUGGGUCACAGUUCUAGGCGCUCCAAGGAAGCCAGGGGAGGGGGACUCCUCAGGAAGGCUCUUGCGGUCGCACUAGUGUGGAAUUCUCGGGUGUCAAGG
B7: ENSMUSG00000042529.251|Kcnj12 (ssRNA)
RNA: GGGAGUUCUACAGUCCGACGAUCGCUUCGAUAUCCGCAUGCUAAAUUUCUAAUCUAGGAGAUUCCCCUAGGACCCGCUGCAGAGGCAUGGGCUCCUCUGUGGUCCUGGCCAGACCUCUGCCCCCAAAUCUCACUGACUGUUCUAGCCUUGGCCUUGGGGCCUAAGGGUGCAUUCAGCCUGGGUGUGCUUACCUGCCACUCACCUCUCUAUCUAGUUGUCGAGUCUAGGGAAGGGCAGAGGGUGGGUCCUGGCCACUGGGUGCCACUGUGGGAGCCGGGGCACCUGUCAUUCUUUCUGAGUAGGCUCUUGCGGUCGCACUAGUGUGGAAUUCUCGGGUGUCAAGG
B8: ENSMUSG00000031028.344|Tub (ssRNA)
RNA: GGGAGUUCUACAGUCCGACGAUCGCUUCGAUAUCCGCAUGCUAGGUUGACAAGUUUAAGGUUGAACAGGCUGAUUUCUGGAAUCUCAUGAGUGGAGGGGACCCUGGUGGUUAAGAGCGGAACUGGAAGCACAAUGGAAAACUCUUGGACUCUGCUCUCUGCUUUACCACACACAAAAAAGAGGGUUCUUGGCUAUUUGAAUAUAAAGUUGGUAGCACCAGGAAAUAGGCUGAACUUUGUAGCCCACUGUGGAAAGGAGCAGCCUCAGCACAAACCCCUCUGUCGGGCCCUGAGUGACAAGACCCUCUUGCGGUCGCACUAGUGUGGAAUUCUCGGGUGUCAAGG
B9: ENSMUSG00000058297.295|Spock2 (ssRNA)
RNA: GGGAGUUCUACAGUCCGACGAUCGCUUCGAUAUCCGCAUGCUAAAUGAGAGAGAAUGAGAGAGAGAAUACCCGAGGGCCACCCUGAUGCCCAGGAAGAGUGAGGGCAGCCCCCUGUGUGGUGGAAGAGGCUGGGCAGCUAGCUACUGGGGACCUUGUGCUGAGGCUUCCAGGACAAAGCCCCAGUCUGGCUCUCCCCCAGCCUCUCAGGGGCACUGGCUGGUCACAUCCACUGAGUAUUGAUCGGUUGGACUUUAGGGAAGAGCCUCCUCCUUCCCAUUCCUUUCUGCCACCCUGGAAUGGCCCUCUUGCGGUCGCACUAGUGUGGAAUUCUCGGGUGUCAAGG
B10: ENSMUSG00000058297.296|Spock2 (ssRNA)
RNA: GGGAGUUCUACAGUCCGACGAUCGCUUCGAUAUCCGCAUGCUAAGAGAAUGAGAGAGAGAAUACCCGAGGGCCACCCUGAUGCCCAGGAAGAGUGAGGGCAGCCCCCUGUGUGGUGGAAGAGGCUGGGCAGCUAGCUACUGGGGACCUUGUGCUGAGGCUUCCAGGACAAAGCCCCAGUCUGGCUCUCCCCCAGCCUCUCAGGGGCACUGGCUGGUCACAUCCACUGAGUAUUGAUCGGUUGGACUUUAGGGAAGAGCCUCCUCCUUCCCAUUCCUUUCUGCCACCCUGGAAUGGCCACCUUACUCUUGCGGUCGCACUAGUGUGGAAUUCUCGGGUGUCAAGG
B11: ENSMUSG00000058297.294|Spock2 (ssRNA)
RNA: GGGAGUUCUACAGUCCGACGAUCGCUUCGAUAUCCGCAUGCUAAGAGAGAAUGAGAGAGAAUGAGAGAGAGAAUACCCGAGGGCCACCCUGAUGCCCAGGAAGAGUGAGGGCAGCCCCCUGUGUGGUGGAAGAGGCUGGGCAGCUAGCUACUGGGGACCUUGUGCUGAGGCUUCCAGGACAAAGCCCCAGUCUGGCUCUCCCCCAGCCUCUCAGGGGCACUGGCUGGUCACAUCCACUGAGUAUUGAUCGGUUGGACUUUAGGGAAGAGCCUCCUCCUUCCCAUUCCUUUCUGCCACCCUGGACUCUUGCGGUCGCACUAGUGUGGAAUUCUCGGGUGUCAAGG

Chain of TDP-43 (Q13148 whole entry): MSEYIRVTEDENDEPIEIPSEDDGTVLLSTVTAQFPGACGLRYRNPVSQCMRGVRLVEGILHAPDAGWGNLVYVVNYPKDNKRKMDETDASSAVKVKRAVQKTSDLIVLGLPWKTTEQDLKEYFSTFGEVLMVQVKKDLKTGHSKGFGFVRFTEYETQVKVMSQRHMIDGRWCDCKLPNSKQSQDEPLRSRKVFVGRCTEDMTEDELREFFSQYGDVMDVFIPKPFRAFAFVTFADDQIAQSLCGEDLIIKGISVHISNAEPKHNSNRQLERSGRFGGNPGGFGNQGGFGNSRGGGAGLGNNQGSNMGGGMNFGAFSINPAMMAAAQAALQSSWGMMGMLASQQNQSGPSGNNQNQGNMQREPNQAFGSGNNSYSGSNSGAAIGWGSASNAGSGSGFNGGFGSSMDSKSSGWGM

In the test the target is TDP-43 (Homo sapiens, UniProt Q13148 1-414). The test can be described thus: RNA Bind-n-Seq with designed 260-mer pool; 25 mM Tris-HCl, 150 mM KCl, 3 mM MgCl2, BSA (printed 500 mg/mL), 20 units/mL SUPERase IN; pH not stated; 500 nM RNA pool, 1 h, 4 C; TDP-43 5, 50, 500 nM; high values mean tight binding. Particulars: protein: recombinant; tags: SBP (GST cleaved off with PreScission; pGEX-GST-SBP). The gist of the method:
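For each oligo, R gives binding as its mapped-read-normalized abundance after pulldown divided by its abundance in input. Bead-captured SBP-tagged TDP-43 (5, 50 or 500 nM) was incubated with 500 nM of an in vitro-transcribed 260-nt 3′ UTR oligo pool for 1 h at 4 °C in 25 mM Tris-HCl, 150 mM KCl, 3 mM MgCl2, BSA and SUPERase IN on streptavidin beads. Washed, biotin-eluted RNA was reverse transcribed, PCR-amplified and sequenced.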
Take B1: the binding signal was 0.506 R (bound/input frequency ratio).

Take B2: the binding signal is 0.58 R (bound/input frequency ratio). To B3 belongs 0.0361 R (bound/input frequency ratio). In the case of B4, the binding signal was 0.544 R (bound/input frequency ratio). As for B5, the figure is 0.438 R (bound/input frequency ratio). As for B6, the figure is 0.535 R (bound/input frequency ratio). As for B7, the figure is 0.996 R (bound/input frequency ratio); as for B8, 0.993 R (bound/input frequency ratio); as for B9, 3.63 R (bound/input frequency ratio). Consider B10, for which the binding signal is 9.19 R (bound/input frequency ratio). In the case of B11, the binding signal was 2.14 R (bound/input frequency ratio).
